Pf growth 48h – inhibits P. falciparum growth in the first generation, 48 h | Potency, µM (top dose mostly 28.7 µM), most hits filed as inhibitors | P. falciparum luciferase growth in erythrocytes, 48 h | actives 5.9% (n = 310,000)
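Read-out is firefly luciferase luminescence from an integrated reporter in P. falciparum, so falling signal marks reduced parasite growth. Infected erythrocytes were at 2% hematocrit and 0.1% parasitemia (final) in Albumax-supplemented RPMI 1640.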
AMA1-RON2 inh – AMA1-RON2 (P. falciparum) interaction inhibition; AlphaScreen AMA1-biotinylated RON2 peptide binding; Potency, µM (top dose mostly 58.2 µM), actives largely listed as inhibitors; actives 0.2% (n = 360,000); also: nearly all actives have a fitted effect of over 45% in size
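AMA1 (3D7) with his tag at 25 nM final met compounds first, then biotinylated RON2 peptide at 25 nM; detection used donor plus acceptor beads, 10 µg/mL apiece, read by AlphaScreen after 30 min at room temperature.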
Pf growth 96h – inhibits malaria parasite growth, 96 h; P. falciparum luciferase reporter growth, 96 h; Potency, µM (doses to about 28.7 µM), usual class: inhibitors; actives 6.9% (n = 320,000); AID 504834
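Infected RBCs, 2% Hct / 0.05% parasitemia final; luciferase-reporter P. falciparum; cpd 96 h, 37 C, 5% CO2; luciferase detection reagent; luminescence.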
NS1 function inh – influenza NS1 inhibition | actives 0.4% (n = 270,000) | Potency, µM (series often up to 46.1 µM); calls by dose curve; also: actives are rising curves; nearly all actives have a fitted effect of over 50% in size
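In this qHTS, NS1 from influenza A is expressed in budding yeast, where it slows growth. Cells are switched from glucose to 2% galactose medium (pH 6.0, -URA), treated with compound, and growth recovery is read at OD600.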
SARS PLpro yeast – SARS-CoV PLP inhibition in yeast. Potency, µM (top dose mostly 32.9 µM), usual class: activators. S. cerevisiae expressing SARS-CoV PLpro, growth rescue. actives 0.19% (n = 330,000); calls by dose curve; also: nearly all actives have a fitted effect of over 55% in size
HCV inhibitor – blocks hepatitis C virus. Huh7.5.1 HCVcc-Cre infection, luciferase reporter, 44 h. Potency, µM (series often up to 41.8 µM), usual class: inhibitors. actives 3.4% (n = 340,000). AID 651820
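Antiviral activity was scored by luciferase reporter output from cells infected with HCVcc-Cre (~0.5 moi) in presence of compound, 44 h infection period, cells seeded 1,000/well 4 h prior.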
Large screens that a line does not name were inactive. A selection: hits, their analogues and other compounds. The true share with any hit is near 12%. Unless noted, calls follow the shape of the dose curve; as a rule, active = well fitted curve in the direction sought with a large enough effect; inconclusive = small, poorly fitted or top-dose-only effect, or another doubt; inactive = no such curve, though single readings can be large; an effect the other way counts as inactive or inconclusive.

COC(=O)[C@@]12CCCCN1[C@H](c1ccc(-c3cccc(Cl)c3)cc1)[C@H]1C(=O)N(C)C(=O)[C@H]12	Pf growth 48h inconclusive, Pf growth 96h inconclusive (no result: NS1 function inh)
O=C(NCc1ccccc1)C1=C[C@H](c2ccc(Br)cc2)C[C@H](OCc2ccc(CO)cc2)O1	Pf growth 48h inconclusive, Pf growth 96h 1.7µM, NS1 function inh inconclusive
COc1ccc(Nc2nc(-c3ccncc3)nc3ccccc23)cc1	HCV inhibitor 6.31µM (no result: Pf growth 48h)
O=C(Nc1ccc(Cl)cc1)NC1CCCCC1	none
CC(C)Oc1ccc(S(=O)(=O)N2CCOCC2)cc1NC(=O)CC1CCCC1	Pf growth 48h 9.28µM, Pf growth 96h 8.28µM (no result: NS1 function inh)
COc1ccccc1N(C)S(=O)(=O)c1ccc(C(=O)NC(C)c2ccccc2)cc1 (stereo unspecified)	Pf growth 48h inconclusive, Pf growth 96h inconclusive, HCV inhibitor inconclusive
CCCNC(=O)c1nn2c(C(F)(F)F)cc(-c3ccccc3)nc2c1Br	Pf growth 48h inconclusive, Pf growth 96h 9.3µM, HCV inhibitor inconclusive
Cc1cccc(OCc2nnc(SCC(=O)N3CCCC3)o2)c1	none
Cc1ccc(OCCSc2nc3ccccc3n2CC(=O)O)cc1C	Pf growth 96h 11.7µM, NS1 function inh inconclusive
CCN(CC)S(=O)(=O)c1cc(NC(=O)CSc2nccn2C)ccc1C	none (no result: NS1 function inh)
C/C(=N\Nc1cc(N2CCOCC2)nc(C)n1)c1cccc([N+](=O)[O-])c1	Pf growth 48h inconclusive, HCV inhibitor 11µM (no result: NS1 function inh)
COc1ccc(CC(=O)Nc2cccc(SC)c2)cc1OC	HCV inhibitor 4µM (no result: NS1 function inh)
O=C(O)c1ccc2c(c1)SC1=NS(=O)(=O)CCN12	none
Cc1ccc(C(=O)N/C(=C/c2ccc(F)cc2)C(=O)NCc2ccncc2)cc1	Pf growth 96h inconclusive
Cn1nc(-c2ccc(C(=O)NC3CCCCC3)cc2)c2ccccc2c1=O	Pf growth 48h 5.22µM
O=C(COC(=O)c1ccc(Cl)c(S(=O)(=O)N2CCCCC2)c1)NCC1CCCO1 (stereo unspecified)	none (no result: NS1 function inh)
Cc1cccc(NC(=O)Cc2nc(-c3c[nH]c(C(=O)N4CCCC4)c3)cs2)c1	Pf growth 48h 11.7µM, Pf growth 96h inconclusive, HCV inhibitor inconclusive (no result: NS1 function inh)
COc1ccc(C(=O)NC(=S)NNC(=O)c2cnccn2)cc1	Pf growth 48h 2.62µM, Pf growth 96h inconclusive, HCV inhibitor inconclusive
Nc1nonc1-n1nnc(C(=O)N/N=C/c2cccc(F)c2)c1-c1ccc2c(c1)OCO2	Pf growth 48h 0.117µM, Pf growth 96h 0.0657µM
O=c1c(Cl)c(N2CCC3(CC2)OCCO3)cnn1C12CC3CC(CC(C3)C1)C2	Pf growth 48h inconclusive, Pf growth 96h inconclusive
Cc1ccc(C)c(S(=O)(=O)NCc2ccc(C(=O)N3CCN(c4ccccc4)CC3)cc2)c1	SARS PLpro yeast inconclusive, HCV inhibitor inconclusive
CCN(CC(=O)Nc1c(F)cccc1F)C(=O)c1ccc(S(=O)(=O)N(CC)c2ccccc2)cc1	none (no result: Pf growth 48h, Pf growth 96h, NS1 function inh, SARS PLpro yeast)
O=C(O)CSc1nnc2c(n1)[nH]c1ccccc12	none (no result: NS1 function inh)
Oc1ccc(C[C@@H]2CNCCN2CCC23CC4CC(CC(C4)C2)C3)cc1	Pf growth 48h 10.4µM, Pf growth 96h 2.08µM, HCV inhibitor inconclusive (no result: NS1 function inh)
CC(=O)CC1OC(=O)C(Br)=C1NCc1ccccc1 (stereo unspecified)	Pf growth 96h 7.38µM, HCV inhibitor inconclusive
Cc1ccc(N=Nc2ccc(O)c3ncccc23)cc1C	Pf growth 48h inconclusive, Pf growth 96h inconclusive, HCV inhibitor inconclusive (no result: NS1 function inh)
COc1ccc(NC(=O)COc2ccccc2C#N)c(S(=O)(=O)N2CCCCC2)c1	Pf growth 96h inconclusive, HCV inhibitor 10µM (no result: Pf growth 48h)
O=[N+]([O-])c1ccc2c(c1)ncn2CCc1ccccc1	Pf growth 48h inconclusive, Pf growth 96h 0.522µM
COc1cc(NC(=O)c2ccccc2F)ccc1NC(=O)c1cc2ccccc2o1	HCV inhibitor inconclusive
CC(CCc1ccco1)NC(=O)c1cccc2c1C(=O)N(C1CCCCC1)C2 (stereo unspecified)	Pf growth 48h inconclusive, Pf growth 96h inconclusive, HCV inhibitor inconclusive (no result: NS1 function inh)
CC1=C(C(=O)Nc2ccccc2)C(c2ccncc2)C(C#N)=C(SCC(=O)NC2CC2)N1 (stereo unspecified)	Pf growth 96h inconclusive
CC(C)(C)OC(=O)N[C@H](/C=C/c1ccccc1)C(=O)OC(C)(C)C	Pf growth 48h inconclusive, Pf growth 96h inconclusive (no result: NS1 function inh)
CC1(C(=O)O)CCN1C(=O)c1ccccc1F (stereo unspecified)	none (no result: Pf growth 48h, Pf growth 96h, NS1 function inh, SARS PLpro yeast, HCV inhibitor)
Cc1c(CC(=O)N2C[C@H]3C[C@@H](C2)c2cccc(=O)n2C3)c(=O)oc2c(C)c(O)ccc12	none
Cc1cccc(C)c1NC(=O)C(c1ccc(-c2ccccc2)cc1)n1c(=O)c(-c2cc3ccccc3[nH]2)nc2ccccc21 (stereo unspecified)	none (no result: Pf growth 48h, Pf growth 96h, NS1 function inh, SARS PLpro yeast, HCV inhibitor)
COC(=O)c1cc(NC(=O)Cc2ccc(OC)c(OC)c2)cc(C(=O)OC)c1	Pf growth 48h inconclusive, Pf growth 96h inconclusive
CCOC(=O)CC(=O)Nc1cc(Cl)ccc1O	Pf growth 96h 12µM
COC(=O)c1cc2sc(Cl)cc2n1Cc1nc(-c2ccccc2)oc1C	Pf growth 96h 8.3µM (no result: Pf growth 48h)
COc1ccc(C2CC(c3ccccc3)=NN2C(=O)COC(=O)C2CC2)cc1 (stereo unspecified)	none
O=C1NC2(CCCCCC2)C(=O)N1Cc1ccccc1Cl	none
Cc1cc(/C=C2\SC(=Nc3ccccc3)NC2=O)c(C)n1-c1ccc(S(N)(=O)=O)cc1	Pf growth 48h 4.1µM, Pf growth 96h inconclusive, NS1 function inh inconclusive, HCV inhibitor 4.5µM
CCNC(=O)N(C)C[C@H]1N[C@@](CC)(C(=O)OC)[C@H]2C(=O)N(C)C(=O)[C@@H]12	none (no result: Pf growth 48h, Pf growth 96h, NS1 function inh)
CCOc1ccc(N(CC(=O)N2CCN(c3ccc(F)cc3)CC2)S(=O)(=O)c2c(C)noc2C)cc1	Pf growth 48h 10µM, Pf growth 96h inconclusive, HCV inhibitor inconclusive
O=C(Nc1n[nH]c(C(F)(F)F)n1)C1CC1	none
N#Cc1c(N)c(C#N)c(-c2ccc3c(c2)OCO3)c2c1CCCC2	Pf growth 48h inconclusive, Pf growth 96h inconclusive
Cc1onc(-c2ccccc2Cl)c1C(=O)Nc1ccccc1	none
COc1ccc(C(=O)Nc2ccnn2C2CCN(C(=O)c3cnsn3)CC2)cc1	none (no result: HCV inhibitor)
Cc1cc(NC(=O)CCN2CCCCC2)ccc1Br	Pf growth 96h 2.6µM
CCCCCNC(=O)c1c[nH]c2ccc(S(=O)(=O)N3CCC4(CC3)OCCO4)cc2c1=O	Pf growth 48h 13µM
CCN(CC)S(=O)(=O)c1ccc2[nH]cc(C(=O)NCCN3CCCCCC3)c(=O)c2c1	Pf growth 48h 1.9µM
CCN(CC)CCNC(=O)c1ccc(NC(=O)c2ccc3c(c2)CCC3)cc1	Pf growth 48h 5.2µM, Pf growth 96h 3.7µM, HCV inhibitor 11µM
O=C(COc1ccccc1Cc1ccccc1)Nc1cccc(S(=O)(=O)N2CCOCC2)c1	Pf growth 48h 13.1µM, Pf growth 96h 4.15µM, HCV inhibitor inconclusive (no result: NS1 function inh)
O=[N+]([O-])c1ccc(S(=O)(=O)CC(CN2CCOCC2)N2CCOCC2)cc1 (stereo unspecified)	Pf growth 96h inconclusive, HCV inhibitor 11µM (no result: NS1 function inh)
COC(=O)c1[nH]c2ccc(F)cc2c1NS(=O)(=O)c1ccc(F)c(C)c1	Pf growth 48h inconclusive, Pf growth 96h inconclusive
Cc1ccc(NC(=O)CCNC(=O)c2ccc(Br)cc2)cc1S(=O)(=O)N1CCOCC1	HCV inhibitor inconclusive (no result: NS1 function inh)
CC(C)(C)c1ccc(C(=O)NCCOc2ccccc2)cc1	Pf growth 96h 9.3µM
C=CCNCc1cccn1-c1sc2c(c1C#N)CCCC2	none
